The panel holds about 83,000 compounds, 20% with a hit somewhere; the sample as a whole holds those more often.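 48-hour exposure, single concentration, 96-well plates; percent growth endpoint where 0 means no net growth. Active: below 10.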 Values without a mark were called inactive. Calls of active or inactive are those of the source.
Assays:
Test in all cases: NCI-60 one-dose screen, 48 h (100 = growth as untreated, 0 = no growth, -100 = all killed)
Settings in all cases: 10 µM unless noted
[1] = tested on: SR leukemia
[2] = tested on: RPMI-8226 leukemia
[3] = tested on: OVCAR-5 ovarian
[4] = tested on: OVCAR-4 ovarian
[5] = tested on: SK-OV-3 ovarian
[6] = tested on: IGROV1 ovarian
[7] = tested on: OVCAR-3 ovarian
[8] = tested on: HS 578T breast
[9] = tested on: NCI/ADR-RES ovarian
[10] = tested on: OVCAR-8 ovarian

Compound	growth [1]	growth [2]	growth [3]	growth [4]	growth [5]	growth [6]	growth [7]	growth [8]	growth [9]	growth [10]
CC(C)/C=C/CC[C@](C)(O)[C@H]1CC[C@]2(C)[C@@H]1CC[C@@H]1[C@@]3(C)C/C(=C/c4cccc(C(F)(F)F)c4)C(=O)C(C)(C)[C@@H]3CC[C@]12C	82.6%	95.4%	107%	87.2%	103%	104%	93.8%	99.7%	97.8%	–
CCc1ccc(-c2ccc(Nc3ccccc3)nn2)cc1S(N)(=O)=O	9.58% (active)	27.8%	93%	87.1%	96.8%	106%	63.8%	84.1%	85.6%	–
O=c1c(CNc2ccc(S(=O)(=O)Nc3ncccn3)cc2)coc2ccccc12	100%	73.1%	96.3%	104%	98.7%	95.2%	111%	102%	104%	–
O=C1c2ccccc2NC(c2cn(-c3ccccc3)nc2-c2cccnc2)N1Cc1ccccc1 (stereo unspecified)	78.8%	76.5%	91.5%	92.2%	117%	76.5%	102%	96.2%	97.3%	–
COc1ccc(OC)c(-c2c(C#N)c(-c3ccco3)nc3c2c(-c2ccccc2)nn3-c2ccccc2)c1	101%	96.7%	–	103%	–	88.9%	112%	86.2%	93.8%	96.2%
O=C1NC(=Nc2ccc(S(=O)(=O)Nc3nccs3)cc2)S/C1=C\c1coc2ccccc2c1=O	88.9%	101%	121%	102%	91.5%	98.1%	117%	90.8%	106%	–
Cc1ccc(/C=C(\C#N)c2cc3ccccc3n2C)cc1	25.2%	14%	–	61%	67.8%	30.5%	-12.6% (active)	34.1%	-2.11% (active)	38.9%
O=C1NC(c2ccc(Cl)c(Cl)c2)=C/C1=C\c1ccccc1	17.1%	48.3%	73.2%	-36.6% (active)	100%	59.2%	50.8%	66.3%	83.7%	–
C/C(Cc1ccc(Cl)cc1)=C(/c1ccc(Cl)cc1)c1ccc(OCCN2CCCC2)cc1	9.32% (active)	48.3%	86%	78.4%	99%	71.8%	70.5%	79.1%	84.4%	–
COc1ccc(-c2nc3ncccn3c2-c2nc3ccc(Br)cc3[nH]2)cc1	61.1%	60.6%	95.6%	101%	105%	94%	72.7%	–	–	–
COc1cnc2c(c1)C(=O)c1c-2n(CCCNC(C)C)c(=O)c2cc([N+](=O)[O-])ccc12	-7.62% (active)	-25.1% (active)	-46.6% (active)	-68.9% (active)	-66.8% (active)	-56.4% (active)	-74.3% (active)	-31% (active)	-39.9% (active)	–
CCCCCCCCNc1cccc2c1C(=O)c1ccccc1C2=O	108%	105%	105%	103%	108%	105%	92.6%	95.7%	112%	–
CN1CCN(c2nc(-c3cccc4ccccc34)nc3sc4c(c23)CCCCCC4)CC1	47.1%	79.3%	–	83.8%	89.2%	72.6%	–	86.1%	87.4%	93%
COc1ccc(CCN2C(=O)C(C)(C)SC2=S)cc1OC	103%	–	104%	96.6%	108%	94.4%	107%	107%	–	102%
Cn1c2c(c3ccc(Cl)cc31)-n1cccc1C2=O	67.1%	88.3%	103%	–	102%	69.9%	104%	104%	99.7%	–
Nc1c(C(=O)Nc2cccc(Br)c2)sc2nc3c(cc12)C(=O)CCC3	13.7%	38.3%	59.3%	77.2%	5.74% (active)	44%	5.48% (active)	–	26.9%	–

Compound	growth [1]	growth [2]	growth [3]	growth [4]	growth [5]	growth [6]	growth [7]	growth [8]	growth [9]	growth [10]
COc1ccc(-c2cc(/C=C/C(=O)c3ccc(OC)c(OC)c3)[nH]n2)cc1	-32.7% (active)	-48.4% (active)	48.5%	32.7%	49.3%	61%	-14.6% (active)	–	-0.366% (active)	–
Cc1ccsc1-c1ccc2c(c1)COC2(CCCN(C)C)c1ccc(F)cc1 (stereo unspecified)	-4.74% (active)	19%	72.1%	54.4%	79.1%	26.6%	67.2%	49%	72.4%	–
COc1cc(-c2cc(-c3nc4ccc(F)cc4[nH]3)[nH]n2)cc(OC)c1OC	12.6%	-37.3% (active)	88.5%	-2.29% (active)	13.3%	43.6%	24%	–	-6.05% (active)	–
Fc1ccc2nc(-c3cc(-c4ccc5c(c4)OCO5)n[nH]3)[nH]c2c1	10%	10.3%	–	57.2%	70.3%	62.3%	5.87% (active)	78.2%	42.4%	–
C(=C\c1c[nH]c2ccccc12)/c1ccc2ccccc2n1	67.5%	44.7%	121%	–	89.5%	47.8%	69.3%	107%	72.1%	–
CC(CNc1nc(Nc2ccc(Cl)c(Cl)c2)nc(C(Cl)(Cl)Cl)n1)N(C)C (stereo unspecified)	-42.6% (active)	-12.5% (active)	33.7%	–	25.9%	-5.99% (active)	-67.8% (active)	-20.8% (active)	-23.6% (active)	–
O=c1c(CNc2ccc(S(=O)(=O)Nc3nccs3)cc2)coc2ccccc12	94.7%	92.1%	92.8%	99.9%	102%	101%	110%	–	102%	–
c1csc(-c2nc(-c3cc4ccccc4c(N4CCOCC4)n3)cs2)c1	97.7%	106%	124%	110%	99.5%	86.3%	111%	99.9%	94.2%	–
Nc1c(C(=O)Nc2c(Cl)cccc2Cl)sc2nc3c(cc12)C(=O)CCC3	36.4%	65.5%	86.5%	65.6%	32.2%	71.9%	11.2%	13.4%	17.1%	–
COc1cc(-c2cc(-c3nc4ccccc4[nH]3)[nH]n2)cc(OC)c1OC	11.1%	-24.9% (active)	93.9%	44.3%	42.4%	47.4%	33.8%	–	36.2%	–
COc1ccc(-c2cc(/C=C/C(=O)c3ccc(N)cc3)[nH]n2)cc1	-20.2% (active)	-29.9% (active)	–	33.1%	-8.64% (active)	32.8%	-34.1% (active)	–	17.5%	–
O=C(NC1=CC(=O)c2ccccc2C1=O)c1ccccc1	-0.906% (active)	4.25% (active)	42.2%	–	32%	-30.1% (active)	-82.5% (active)	25.3%	16.6%	–
Cn1cccc1/C=C1/SC(=S)N(CCc2ccc(O)cc2)C1=O	24.1%	–	95.9%	89.4%	83.5%	45.7%	39.4%	67.7%	16.3%	67.1%
COc1ccc2nc(-c3c(-c4ccccc4)nc4ncccn34)[nH]c2c1	90.3%	88%	97.9%	93.2%	109%	111%	108%	–	108%	–
CCCCC(=O)OC1CCCCC1C (stereo unspecified)	95%	–	90.9%	104%	89.4%	106%	107%	97.6%	96.7%	87%

Reference: PubChem BioAssay (NCI)
